Screening data as filed in PubChem BioAssay.
Pf apPOL inh = Pf-apPOL DNA polymerase inhibition. 0.25% of 210,000 active. inhibition, % at 10 µM. Recombinant Pf-apPOL, molecular beacon fluorescence, 1.5 h. AID 1794808
mHTT-CaM PPI inh = inhibitors of human mutant huntingtin-calmodulin interaction | P42858 | AlphaScreen His-mHTT/GST-CaM binding, luminescence | inhibition, % at 15 µM | 3.6% of 190,000 active
Numbers stand for hits; – = inactive; · = not tested or not shown; ! = not active in a repeat. Shown are actives, neighbours in structure and some others; about 3.6% of the full set was active somewhere. No stated cut-off is given here; in the data, active means inhibition above about 50%; inactive means the rest.

SMILES | Pf apPOL inh | mHTT-CaM PPI inh
CN1CCC(O)(c2ccccc2)CC1 | – | –
O=C(C=NNc1ccccc1)Nc1ccccc1C(=O)O | 88.5 | ·
COc1ccc(Cl)c(OC)c1C(=O)O | – | ·
Clc1ccc(OCCSc2nc3ccccc3[nH]2)cc1 | – | –
Cc1ccc(CNc2ccc3c(c2)ncn3C)cc1 | – | –
CC(C)c1cc(C2CCCN2C(=O)Cc2ccc(Cl)cc2)no1 (configuration not stated) | – | –
Cc1ccc(CC(=O)N2CCc3c(c(COCc4ccccc4F)nn3C)C2)cc1 | – | –
O=C(Nc1c(F)c(F)c(F)c(F)c1F)c1ccccc1 | – | –
CCOc1ccc2c(=O)c(-c3ccccc3)c(C)oc2c1 | – | –
CC(=O)c1ccc(NC2=C(N3CCCC3)C(=O)c3ccccc3C2=O)cc1 | – | 85.7
COc1ccc(-c2nc(-c3nnn(-c4ccc(F)cc4)c3C)no2)cc1OC | – | –
OC(COC12CC3CC(CC(C3)C1)C2)CN1CCN(c2ccccc2)CC1 (configuration not stated) | – | –
COc1ccc(OC)c(/C=C(\C#N)c2[nH]nc(N)c2C#N)c1 | – | 61.2
Cc1cc(Sc2cc(C)c(O)c(C(C)(C)C)c2)cc(C(C)(C)C)c1O | · | –
COc1ccccc1C1CC(c2ccc(C)cc2)=NN1C(=O)CN1CCOCC1 (configuration not stated) | – | –
CCOc1ccc(N=C(NN)c2ccc3ccccc3n2)cc1 | – | 56
COc1cccc(NC(=O)C2c3cc(OC)c(OC)cc3C(=O)N(C)C2c2ccccc2F)c1 (configuration not stated) | – | –
COc1ccc(OC)c(/C=C2\C(=O)Nc3ccc(Br)cc32)c1 | – | 54.0
COc1cc(C2NC(=O)c3c(F)cccc3N2)c(Br)c(Br)c1O (configuration not stated) | – | ·
COc1cccc(C2CC(c3ccc(Cl)cc3Cl)Nc3nc(N)nn32)c1 (configuration not stated) | – | 51.7
O=C(c1ccc(F)cc1)N1CCCC2(CC(c3ccccc3)=CO2)C1 (configuration not stated) | – | 99.0
CCC(NC(=O)c1cn2c(n1)CSCC2)c1cccs1 (configuration not stated) | – | –
COc1ccc(C2CC(=O)Oc3c(C(C)C)ccc(C)c32)cc1 (configuration not stated) | – | –
Cc1nc2ccccc2nc(C)c1=NOCc1ccc(F)cc1Cl | – | –
COc1ccc(-n2nc3c(c2NC(=O)c2cccc(Br)c2)CSC3)cc1 | 100 | –
SMILES | Pf apPOL inh | mHTT-CaM PPI inh
Cc1ccccc1Cn1c(=O)n(CCC(=O)NCc2ccccc2)c(=O)c2sccc21 | – | –
NNc1nc(Nc2ccccc2)nc(N2CCCCC2)n1 | – | 99
Cc1ccccc1C(=O)NCCSc1c(C)[nH]c2ccccc12 | – | –
Cc1cc(O)cc2c1C(=O)C(=Cc1cccs1)O2 | – | –
Oc1c(Cl)cc(Cl)cc1C=NN=Cc1cc(Cl)cc(Cl)c1O | – | ·
CC1=C(C#N)C(=O)NC(=O)/C1=C\c1ccc(-c2ccc(Cl)cc2Cl)o1 | – | 71.0!
O=C(c1ccsc1)N1CCCN(c2cc(-c3ccc4c(c3)OCO4)[nH]n2)CC1 | – | –
CCOC(=O)c1ccc(Oc2c(C(F)(F)F)oc3cc(OC(=O)N(C)C)ccc3c2=O)cc1 | – | –
CC(Cc1cccs1)NC(=O)c1cc(-c2ccccc2)on1 (configuration not stated) | – | –
Nc1nc(COc2ccc(Cl)cc2)cs1 | – | –
COc1ncnc2c1C(c1cccc([N+](=O)[O-])c1)c1c(OC)ncnc1O2 | – | –
O=c1ccc(-c2ccc(F)cc2)nn1CCc1nc(-c2ccc(F)cc2)no1 | – | 70
Cc1ccc(C2CC(c3ccccc3Cl)Nc3nc(N)nn32)cc1 (configuration not stated) | – | 66.6
CN(C)c1ccc(/C=C/c2cc(C(F)(F)F)[nH]c(=O)n2)cc1 | – | –
CCSc1nnc(NC(=O)CSc2nnc(CNC(=O)c3ccco3)o2)s1 | – | –
O=[N+]([O-])c1ccccc1/C=C/CN1CCN(c2ccc(F)cc2)CC1 | – | –
COc1cccc(-c2cc(C3CCN(C(=O)Nc4ccc(C)cc4)CC3)[nH]n2)c1 | – | –
Cc1ccc(C)n1-c1ccc(Cl)cc1O | – | 93
CC(=O)Nc1ccc(N=Cc2cc3c(cc2[N+](=O)[O-])OCO3)cc1 | – | –
Cc1cccc(COC[C@H](Cc2ccccc2)N2CCN(C(=O)c3ccc(Cl)c(Cl)c3)CCC2=O)c1 | – | 100
COc1ccccc1C1CC(c2c(-c3ccccc3)c3cc(Br)ccc3[nH]c2=O)=NO1 (configuration not stated) | – | –
CCN(CC)C(=O)C1CCCN(C2CC(=O)N(c3ccc(Br)cc3)C2=O)C1 (configuration not stated) | – | –
O=[N+]([O-])c1ccc(-n2nncc2-c2ccccc2)cc1 | – | –
CCCCC[C@H](C)N1C[C@@H](COCc2ccccc2)Oc2cc(N3CC[C@H](N(C)C)C3)ccc2S1(=O)=O | – | –
O=C(Cc1nc(-c2ccccn2)n[nH]1)Nc1ccccc1 | – | 72.8
Cc1ccccc1CN1[C@@H](CC(C)C)COc2cc(Br)ccc2S1(=O)=O | – | –
CC1=NN(c2cc(S(=O)(=O)O)ccc2Cl)C(=O)C1 | – | –
